# Laboratory results taken from PubChem BioAssay (Tox21).
# Inconclusive results are not listed. A number with no mark means an inactive call. The source made the active and inactive calls. Calls follow the shape of the dose curve; as a rule, active = well fitted curve in the direction sought with a large enough effect in the repeat runs; inconclusive = weak or mixed curves; inactive = no such curve, though single readings can be large; an effect the other way counts as inactive or inconclusive.
# Assay: qHTS RealTime-Glo MT Cell Viability Assay in HEK293 cells - 16 hour (AID 1224872); also: nearly all actives have a fitted effect of over 50% in size; also: potency is read from the fitted curve at half-maximal effect; as to activity change, negative = cytotoxicity: top concentration of the series differs between compounds
# Conditions: RealTime-Glo luminescence; series mostly up to 76.8 µM; activity change, negative = cytotoxicity: at the top concentration
# In short: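 Reads taken at 0, 8, 16, 24, 32 and 40 h from the same wells. HEK293 cells (600/well) carried RealTime-Glo reagents from seeding, with compound added after a 5 h settle at 37 C.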
# % is scaled to controls: 0 for no effect and ±100 for the full control effect.
SMILES,"activity change, negative = cytotoxicity",Potency
CCN1CCCC1CN (stereo unspecified),10.8% [at 35.3 µM],–
N[C@@H](Cc1ccc(O)cc1)C(=O)O,0.747% [at 6.97 µM],–
CC(S)C(C)S (stereo unspecified),15.4%,–
C/C(CC(C)C)=N\O,-1.32%,–
CC(O)CC(C)O (stereo unspecified),-0.493%,–
O=C(CN1CCNCC1)NC1CCCCC1,-0.679% [at 35.3 µM],–
O=C(O)CNC(=O)CNC(=O)CNC(=O)CSC(=O)c1ccccc1,9.88% [at 35.3 µM],–
CCC(C)C(C)=O (stereo unspecified),-2.43%,–
O=C1CCCCO1,11.1%,–
Cc1ncc([N+](=O)[O-])n1CC(C)O (stereo unspecified),0.282% [at 35.3 µM],–
C=CCCCCCCCCC(=O)OCCCC,10.7%,–
O=C[O][Al]([O]C=O)[O]C=O,23.7%,–
CN1C[C@@H]2C[C@H]1CN2c1cc2c(cc1F)c(=O)c(C(=O)O)cn2C1CC1,1.79% [at 15.8 µM],–
CC/C(C)=N\O[Si](C)(O/N=C(\C)CC)O/N=C(\C)CC,0.0414%,–
O/N=C/C=N/O,7.36%,–
CCCCSCCCC,1.52%,–
CC1(C)[C@H]2CC[C@](C)(C2)[C@H]1O,2.18%,–
CN1CCOC(c2ccccc2)c2ccccc2C1 (stereo unspecified),2.91% [at 35.3 µM],–
N#Cc1ccccc1O,20.7%,–

SMILES,"activity change, negative = cytotoxicity",Potency
CC(Oc1cc(Cl)ccc1Cl)C(=O)O (stereo unspecified),7.4%,–
C=CCCCC,9.68%,–
CC(=O)O[C@@H]1CC2CCC1(C)C2(C)C (stereo partly specified),-0.966%,–
CCCCCCCCCCCCCCC(=O)NC(CO)CCCCCCCCCCCCCC (stereo unspecified),8.82%,–
O=C(O)[C@H](O)c1ccccc1,0.101% [at 35.3 µM],–
CCC(C)OC(C)CC (stereo unspecified),-0.929%,–
[O-][n+]1cccc(/C(Cl)=N/OC[C@@H](O)CN2CCCCC2)c1,3.3% [at 35.3 µM],–
COS(=O)(=O)O,3.12%,–
CCCSSCCC,3.01%,–
C=C(C)C1CC=C(C)C(=O)C1 (stereo unspecified),10.3%,–
N#CCC(=O)NN,7.03% [at 35.3 µM],–
CCCCOC(=O)[C@H](C)O,0.94%,–
CCCCCCCCCCCCCCCCCC#N,-10.9%,–
CC(C)NC(=O)c1ccc(C=O)cc1,1.97% [at 35.3 µM],–
O=NN(CCCl)C(=O)NC1CCCCC1,15.1% [at 35.3 µM],–
CC(C)Nc1ccccc1,1.37%,–
C/C=C(\C)C(C)=O,-1.85%,–
COc1c2occc2c(OC)c2c(=O)cc(C)oc12,–,9.52 µM (active)

# Assay: qHTS RealTime-Glo MT Cell Viability Assay in HepG2 cells - 8 hour (AID 1224873); also: nearly all actives have a fitted effect of over 55% in size
# Conditions: RealTime-Glo luminescence; series mostly up to 76.8 µM; viability change, negative = cytotoxic: at the top concentration
# In short: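 HepG2 cells mixed with RealTime-Glo MT reagents (NanoLuc plus cell-permeant prosubstrate) were seeded at 600 cells/well, incubated 5 h at 37 C/5% CO2, then pinned with compounds in DMSO; nonlytic luminescence tracked viability during 40 h treatment.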
row,SMILES,"viability change, negative = cytotoxic"
1,CCN1CCCC1CN (stereo unspecified),4.09% [at 35.3 µM]
2,N[C@@H](Cc1ccc(O)cc1)C(=O)O,0.728% [at 6.97 µM]
3,CC(S)C(C)S (stereo unspecified),5.82%
4,C/C(CC(C)C)=N\O,-2.39%
5,CC(O)CC(C)O (stereo unspecified),0.579%
6,O=C(CN1CCNCC1)NC1CCCCC1,-6.69% [at 35.3 µM]
7,O=C(O)CNC(=O)CNC(=O)CNC(=O)CSC(=O)c1ccccc1,2.96% [at 35.3 µM]
8,CCC(C)C(C)=O (stereo unspecified),-1.09%
9,O=C1CCCCO1,0.784%
10,Cc1ncc([N+](=O)[O-])n1CC(C)O (stereo unspecified),0.786% [at 35.3 µM]
11,C=CCCCCCCCCC(=O)OCCCC,-6.18%
12,O=C[O][Al]([O]C=O)[O]C=O,-1.7%
13,CN1C[C@@H]2C[C@H]1CN2c1cc2c(cc1F)c(=O)c(C(=O)O)cn2C1CC1,8.97% [at 15.8 µM]
14,CC/C(C)=N\O[Si](C)(O/N=C(\C)CC)O/N=C(\C)CC,-0.39%
15,O/N=C/C=N/O,1.72%
16,CCCCSCCCC,3.67%
17,CC1(C)[C@H]2CC[C@](C)(C2)[C@H]1O,2.91%
18,CN1CCOC(c2ccccc2)c2ccccc2C1 (stereo unspecified),2.77% [at 35.3 µM]
19,N#Cc1ccccc1O,-3.48%

row,SMILES,"viability change, negative = cytotoxic"
1,CC(Oc1cc(Cl)ccc1Cl)C(=O)O (stereo unspecified),0.729%
2,C=CCCCC,-0.0672%
3,CC(=O)O[C@@H]1CC2CCC1(C)C2(C)C (stereo partly specified),1.45%
4,CCCCCCCCCCCCCCC(=O)NC(CO)CCCCCCCCCCCCCC (stereo unspecified),3.69%
5,O=C(O)[C@H](O)c1ccccc1,1.26% [at 35.3 µM]
6,CCC(C)OC(C)CC (stereo unspecified),-10.6%
7,[O-][n+]1cccc(/C(Cl)=N/OC[C@@H](O)CN2CCCCC2)c1,3.27% [at 35.3 µM]
8,COS(=O)(=O)O,2.19%
9,CCCSSCCC,3.09%
10,C=C(C)C1CC=C(C)C(=O)C1 (stereo unspecified),-0.91%
11,N#CCC(=O)NN,2.14% [at 35.3 µM]
12,CCCCOC(=O)[C@H](C)O,4.93%
13,CCCCCCCCCCCCCCCCCC#N,-5.41%
14,CC(C)NC(=O)c1ccc(C=O)cc1,0.344% [at 35.3 µM]
15,O=NN(CCCl)C(=O)NC1CCCCC1,0.549% [at 35.3 µM]
16,CC(C)Nc1ccccc1,2.32%
17,C/C=C(\C)C(C)=O,1.48%
18,COc1c2occc2c(OC)c2c(=O)cc(C)oc12,-21% [at 35.3 µM]

# Assay: qHTS RealTime-Glo MT Cell Viability Assay in HEK293 cells - 40 hour (AID 1224874); also: nearly all actives have a fitted effect of over 50% in size; also: potency is read from the fitted curve at half-maximal effect
# Conditions: RealTime-Glo luminescence; max response: stronger effect = lower value
# In short: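 HEK293 + NanoLuc + prosubstrate, 600 cells/well; 5 h, 37 C/5% CO2; compound 23 nL in DMSO by pintool; 37 C; luminescence read at 0, 8, 16, 24, 32 and 40 h time points.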
SMILES,max response,Potency
CCN1CCCC1CN (stereo unspecified),9.62%,–
N[C@@H](Cc1ccc(O)cc1)C(=O)O,-1.3%,–
CC(S)C(C)S (stereo unspecified),7.38%,–
C/C(CC(C)C)=N\O,-0.628%,–
CC(O)CC(C)O (stereo unspecified),0.995%,–
O=C(CN1CCNCC1)NC1CCCCC1,0.0212%,–
O=C(O)CNC(=O)CNC(=O)CNC(=O)CSC(=O)c1ccccc1,6.64%,–
CCC(C)C(C)=O (stereo unspecified),0.997%,–
O=C1CCCCO1,1.35%,–
Cc1ncc([N+](=O)[O-])n1CC(C)O (stereo unspecified),-2.46%,–
C=CCCCCCCCCC(=O)OCCCC,7.61%,–
O=C[O][Al]([O]C=O)[O]C=O,5.61%,–
CN1C[C@@H]2C[C@H]1CN2c1cc2c(cc1F)c(=O)c(C(=O)O)cn2C1CC1,11.1%,–
CC/C(C)=N\O[Si](C)(O/N=C(\C)CC)O/N=C(\C)CC,-3.49%,–
O/N=C/C=N/O,0.715%,–
CCCCSCCCC,1.22%,–
CC1(C)[C@H]2CC[C@](C)(C2)[C@H]1O,-1.99%,–
CN1CCOC(c2ccccc2)c2ccccc2C1 (stereo unspecified),0.485%,–
N#Cc1ccccc1O,15.1%,–

SMILES,max response,Potency
CC(Oc1cc(Cl)ccc1Cl)C(=O)O (stereo unspecified),-5.27%,–
C=CCCCC,10.8%,–
CC(=O)O[C@@H]1CC2CCC1(C)C2(C)C (stereo partly specified),5.83%,–
CCCCCCCCCCCCCCC(=O)NC(CO)CCCCCCCCCCCCCC (stereo unspecified),5.76%,–
O=C(O)[C@H](O)c1ccccc1,0.819%,–
CCC(C)OC(C)CC (stereo unspecified),-6.97%,–
[O-][n+]1cccc(/C(Cl)=N/OC[C@@H](O)CN2CCCCC2)c1,2.14%,–
COS(=O)(=O)O,-1.57%,–
CCCSSCCC,2.19%,–
C=C(C)C1CC=C(C)C(=O)C1 (stereo unspecified),0.21%,–
N#CCC(=O)NN,1.05%,–
CCCCOC(=O)[C@H](C)O,1.9%,–
CCCCCCCCCCCCCCCCCC#N,-5.42%,–
CC(C)NC(=O)c1ccc(C=O)cc1,0.577%,–
O=NN(CCCl)C(=O)NC1CCCCC1,1.88%,–
CC(C)Nc1ccccc1,3.46%,–
C/C=C(\C)C(C)=O,0.603%,–
COc1c2occc2c(OC)c2c(=O)cc(C)oc12,–,9.52 µM (active)
